# Compound activity (PubChem BioAssay)
# Shn3 3UTR inh: reduction of Shn3 3'UTR firefly luciferase signal, primary screen, Schnurri-3 inhibitor project, cell-based, Clone20 osteoblasts, set 2 | Clone20 osteoblast Shn3 3'UTR firefly luciferase, 24 h | inhibition, % at 12.5 µM | 360,000 tested, 0.52% active | AID 588674, 2011;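 active = mean inhibition of at least 75% with every replicate also reaching 75%; inconclusive = mean inhibition at least 75% but some replicate below; inactive = mean inhibition below 75%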
# EWS-Fli inh: EWS/Fli-driven NR0B1 reporter inhibitors, primary screen, A673 cells, NR0B1 luciferase, luminescence, MLPCN library. inhibition, % at 12.6 µM. viability-normalised. AID 651661, 2012. 350,000 tested, 0.67% active;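 active = mean inhibition of at least 50% after viability correction, with every replicate also passing that limit; inconclusive = mean reaches 50% but only one of two replicates passes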;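 note: firefly luciferase signal divided by Alamar Blue viability fluorescence both relative to DMSO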
# LMP1 NFkB inh: EBV LMP1-driven NF-kappaB luciferase reporter inhibitors, primary screen, cell-based, luminescence, single point; LMP1-induced NF-kappaB luciferase reporter cells; inhibition, % at 12.5 µM; 350,000 tested, 0.69% active; AID 504558, 2011; in the data active = inhibition above about 41%; inconclusive = no clear call, values can overlap the other calls
# LGR2 antag: inhibitors of bursicon-induced LGR2 CRE-luciferase signal, primary screen, cell-based, HEK293, CRE-luciferase reporter, bursicon stimulation; bursicon-stimulated, 4 h; inhibition, % at 9.99 µM; 380,000 tested, 0.35% active; AID 720647, 2013;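 active = drop in luminescence signal, shown as inhibition above about 50% in the replicate tests, limit read from the data, passing the limit was not always enough; inconclusive = probably only some replicates passing the limit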;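 note: agonist challenge used bursicon conditioned medium at about half maximal strength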
# TRPM1 prom inh: inhibitors of MITF-dependent TRPM1 promoter reporter, primary screen, cell-based, SK-MEL-5, single point, luciferase; SK-MEL-5 TRPM1 promoter luciferase, 24 h; 330,000 tested, 0.83% active; inhibition, % at 12.5 µM;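 active = mean inhibition across replicates of 60% or more, whatever share of single replicates reaches that level; inconclusive = some that reach 60%, reason not given; inactive = mean inhibition across replicates below 60%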
# PAX8 reporter: inhibitors of PAX8-driven TPO luciferase reporter, primary screen, RMG-I cells, single concentration. AID 652154, 2013. inhibition, % at 12.6 µM. 360,000 tested, 1.2% active. SteadyGlo, 24 h;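 active = mean replicate inhibition at least 60% with every replicate also reaching 60%; inconclusive = only one of the two criteria is met; inactive = mean below 60% and not all replicates reaching 60%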;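 note: luciferase light reporting Pax8 driven TPO promoter activity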
# A number is an active result; n = inactive; u = inconclusive; x = no result shown; ! = not active in a repeat. In the library only some 2.2% were active in any assay of this set; here they are far more common.
SMILES,Shn3 3UTR inh,EWS-Fli inh,LMP1 NFkB inh,LGR2 antag,TRPM1 prom inh,PAX8 reporter
O=C(Nc1ccccc1Cl)c1ccccc1,n,n,n,n,n,n
C[C@@H]1CCCCO[C@H](CN(C)C(=O)Cc2ccccc2)[C@@H](C)CN([C@H](C)CO)C(=O)c2cc(NC(=O)Nc3ccc(C(F)(F)F)cc3)ccc2O1,x,n,x,n,x,n
CCOc1cc(C(c2c(C)[nH][nH]c2=O)c2c(C)[nH][nH]c2=O)ccc1OCc1ccc([N+](=O)[O-])cc1,n,x,n,x,n,x
CCOc1cccc(C(=O)Nc2ccc3ccccc3c2)c1,n,n,n,66,n,n
FC(F)(F)c1cc(CCN2CCNC[C@@H]2Cc2ccccc2)cc(C(F)(F)F)c1,n,n,n,n,81,n
NC(=O)[C@H]1CC2(CC(c3cccc(NC(=O)COc4ccc(Cl)cc4)c3)=NO2)CN1C(=O)CC(c1ccccc1)c1ccccc1 (some centres not stated),n,n,n,n,n,n
COc1ccc(O)c(C(=O)CC(=O)c2ccc(F)cc2)c1,n,x,n,75,n,x
CCC(=O)OCC(=O)N=c1sccn1Cc1ccccc1Cl,n,n,n,n,n,n
COc1ccccc1C1=NOC(COc2ccc3c(C)cc(=O)oc3c2)C1 (configuration not stated),x,53.4,n,x,n,n
Cc1ccc[n+](CC(=O)c2ccc(-c3ccccc3)cc2)c1,n,x,n,n,n,n
COCCNC(=O)[C@@H]1[C@@H](CO)[C@@H]2Cn3c(ccc(C4=CCCCC4)c3=O)[C@H]1N2C(=O)C1CCC1,x,n,x,n,x,n
CCC1(O)CC2CN(CCc3c([nH]c4ccccc34)C(C(=O)OC)(c3cc4c(cc3OC)N(C=O)C3C(O)(C(=O)OC)C(OC(C)=O)C5(CC)C=CCN6CCC43C65)C2)C1 (configuration not stated),n,n,n,n,n,83.1
O=c1c2c3c(sc2nc(N2CCNCC2)n1CCc1ccccc1)CCCCC3,n,n,n,x,69,n
O=C(c1nnsc1S(=O)(=O)c1ccc(Cl)cc1)N1CCOCC1,95,n,n,102,73,93
CCOC(=O)c1sc(N(Cc2ccccc2)C(=O)COC(=O)c2ccccc2O)nc1C,n,n,n,x,n,n
CCCC#Cc1ccc2c(c1)O[C@@H](CN(C)C(=O)C1CCCCC1)[C@H](C)CN([C@@H](C)CO)S2(=O)=O,x,n,x,n,x,x
COC(=O)c1c(NC(=O)c2nc3ccccc3s2)sc2c1CC(C)(C)NC2(C)C,n,n,n,n,77,n
CCn1c(Sc2ccc([N+](=O)[O-])cn2)nnc1-c1ccco1,n,n,n,n,n,71
COc1cc(C(=O)NCC(c2cccs2)N2CCOCC2)ccc1OCc1ccc(Cl)cc1 (configuration not stated),n,n,n,n,x,99
C[C@H](CO)N1C[C@H](C)[C@H](CN(C)C(=O)CN(C)C)Oc2ncc(-c3ccc(C#N)cc3)cc2C1=O,x,n,x,n,x,x
CS(=O)(=O)c1ccc(C(=O)OCC(=O)NC23CC4CC(CC(C4)C2)C3)cc1[N+](=O)[O-],n,x,n,n,n,n
NNC(=O)c1cccc(COc2ccccc2Br)c1,n,x,n,x,n,x
CC(C)(C)S(=O)N1Cc2cc(C(=O)NCCCN3CCOCC3)nc(-c3cccc(C#CCC4CCCC4)c3)c2[C@@H]1CCO (some centres not stated),x,n,x,n,x,82
C[C@H](CO)N1C[C@H](C)[C@H](CN(C)CC2CCCCC2)Oc2ccc(NS(=O)(=O)c3ccc(Cl)cc3)cc2CC1=O,x,n,x,n,x,106
Cn1cc(/C=C/c2cc[n+](C)cc2)c2cc(Cl)ccc21,n,n,n,n,n,n
SMILES,Shn3 3UTR inh,EWS-Fli inh,LMP1 NFkB inh,LGR2 antag,TRPM1 prom inh,PAX8 reporter
O=C(NC(=S)Nc1cccc(S(=O)(=O)NC2=NCCC2)c1)c1cc(-c2ccco2)nc2ccccc12,n,57,n,n,n,n
COc1ccc(CNS(=O)(=O)c2cc(Cl)ccc2N2CC[C@@H](O)C2)cc1,x,55,x,n,x,n
CCOC(=O)c1c(SCCN2CCCCC2)n(-c2ccccc2)c(=S)n(-c2ccccc2)c1=O,n,79,n,n,99,n
COc1cc(/C=N/NC(=O)c2ccccc2O)ccc1OCC(=O)Nc1ccccc1,n,n,n,n,n,n
CO[C@H]1CN(C)C(=O)c2cc(NC(C)=O)ccc2OC[C@@H](C)N(C(=O)c2cnccn2)C[C@H]1C,x,n,x,n,x,n
O=C(Nc1ccc(N2CCN(C(=O)c3ccccc3)CC2)cc1)c1cc2ccccc2o1,n,x,n,82,69,x
O=C(Nc1ccc2c(c1)[C@@H]1C[C@H](CC(=O)N3CCCCC3)O[C@@H](CO)[C@@H]1O2)C1CCC1,x,n,x,n,x,n
Fc1ccc(-c2ccc(C3[C@@H]4CN(Cc5ccccc5)C[C@H]3N4)cc2)cc1 (some centres not stated),x,n,x,n,x,74!
C[C@H]1CCCCO[C@@H](CN(C)C(=O)NC2CCCCC2)[C@@H](C)CN([C@@H](C)CO)C(=O)c2cc(NC(=O)c3ccccc3)ccc2O1,x,n,x,n,x,n
Cc1ccc(S(=O)(=O)Nc2ccc3c(c2)C(=O)N([C@@H](C)CO)C[C@H](C)[C@H](CN(C)Cc2ccc4c(c2)OCO4)OCCCC[C@@H](C)O3)cc1,x,n,x,n,x,n
CCN(CC)Cc1cc(Nc2c3ccccc3nc3c4ccccc4n(C)c23)cc(CN(CC)CC)c1O,n,n,n,n,78,n
O=C(Nc1cccc(NC(=O)c2ccccc2Cl)c1)c1ccc([N+](=O)[O-])o1,n,n,n,n,77,98
CC(=O)c1cccc(-c2csc3ncnc(Sc4nnnn4C)c23)c1,95,n,x,u,x,114
Oc1ccc(CN2CCN(c3ccccc3)CC2)c2cccnc12,n,x,n,n,n,x
O=C(CN1C(=O)NC2NC(=O)NC21)NN=C1CCCC1 (configuration not stated),n,n,n,n,n,83
COc1ccc(NC(=O)N(C)C[C@@H]2Oc3c(NC(=O)c4cc(C)nn4C)cccc3C(=O)N([C@@H](C)CO)C[C@H]2C)cc1,x,x,x,n,x,n
COc1ccccc1C(NC(C)=O)c1cc(Cl)c2cccnc2c1O (configuration not stated),u,n,n,n,n,n
COCC(=O)N1[C@H](CO)[C@H](c2ccccc2)C12CN(C(=O)Cc1ccccn1)C2,x,n,x,n,x,n
O=C1CS(=O)(=O)C(c2ccccc2)N1c1ccc(Cl)cc1 (configuration not stated),x,n,x,x,x,n
O=C(N[C@@H]1C/C=C\C[C@H](CC(=O)N(CCO)Cc2ccccc2)C(=O)NC[C@@H](c2ccccc2)OC1=O)OCC1c2ccccc2-c2ccccc21,90,n,n,n,n,n
